According to PubChem BioAssay (EPA / NIEHS):
Several values for one entry are separate records, joined by “and”; a condition that tells them apart may be missing. Equal values may be shown once. More than one record can exist for a structure, and the calls need not agree. Activity calls are given as the source filed them. How the source made its calls: active means hit-call score of the fitted dose curve at least 0.9, where 1 is the maximum; inactive means score below 0.9.

The compounds below were run against Hepatocyte nuclear factor 3-beta (Homo sapiens) (UniProt Q9Y261) (assay: ATG_FoxA2_CIS: Attagene CIS-FACTORIAL HepG2 Assay for human Forkhead box A2 (FOXA2) (AID 2282942)). Conditions: HepG2 cis-reporter transcription factor activity, 24 h; actives raise or lower the signal.
Hepatocyte nuclear factor 3-beta (Homo sapiens), sequence (Q9Y261 whole entry, looked up): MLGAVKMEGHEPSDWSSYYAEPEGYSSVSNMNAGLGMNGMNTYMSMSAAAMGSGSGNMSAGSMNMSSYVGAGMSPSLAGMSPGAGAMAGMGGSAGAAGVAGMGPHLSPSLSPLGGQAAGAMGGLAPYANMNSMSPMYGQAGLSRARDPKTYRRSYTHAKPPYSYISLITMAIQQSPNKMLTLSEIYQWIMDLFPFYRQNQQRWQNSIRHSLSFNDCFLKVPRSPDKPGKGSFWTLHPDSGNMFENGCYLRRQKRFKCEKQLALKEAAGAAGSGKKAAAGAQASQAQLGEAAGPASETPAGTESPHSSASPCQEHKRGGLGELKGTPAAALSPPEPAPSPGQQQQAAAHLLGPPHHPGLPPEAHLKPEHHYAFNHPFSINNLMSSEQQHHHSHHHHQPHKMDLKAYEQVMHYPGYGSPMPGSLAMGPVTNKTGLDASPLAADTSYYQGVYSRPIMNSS
Procedure: ATG_CIS is a cell-based, multiplexed-readout assay that uses HepG2, a human liver cell line, with measurements taken at 24 hours after chemical dosing in a 24-well plate.ATG_FoxA2_CIS is one of 52 assay component(s) measured or calculated from the ATG_CIS assay. It is designed to make measurements of mRNA induction, a form of inducible reporter, as detected with fluorescence intensity signals by Reverse transcription polymerase chain reaction (RT-PCR) and Capillary electrophoresis technology.Data from the assay component ATG_FoxA2_CIS was analyzed into 1 assay endpoint. This assay endpoint, ATG_FoxA2_CIS, was analyzed with bidirectional fitting relative to DMSO as the negative control and baseline of activity. Using a type of inducible reporter, measures of mRNA for gain or loss-of-signal activity can be used to understand the reporter gene at the transcription factor-level as they relate to the gene FOXA2. Furthermore, this assay endpoint can be referred to as a primary readout, because this assay has produced multiple assay endpoints where this one serves a reporter gene function. To generalize the intended target to other relatable targets, this assay endpoint is annotated to the dna binding intended target family, where the subfamily is forkhead box protein.
Human liver HepG2 cells are transiently transfected with multiple reporter transcription units (MRTUs) in 6-well plates using FuGene 6 reagent (Roche; 3 ml FuGene/1 mg DNA). The MRTU constructs are regulated by a cis-regulating element (promoter). […] A major difference between the CIS and TRANS system is that in CIS activities of endogenous TFs are measured, whereas the TRANS assay evaluates changes in activities of exogenous, chimeric NR-Gal4 proteins. […] At the end of 24 hour incubation, total RNA was isolated using TriZol reagent (Invitrogen). The isolated RNA is then reverse-transcribed using oligo(dT) primer and Mo-MLV reverse transcriptase (Invitrogen) with DNAse I (Ambion) treatment for 30 min. The one-tenth of the produced cDNA was amplified by PCR using Taq DNA polymerase (Invitrogen) and two reporter sequence-specific primers. The PCR products were fluorescently labeled by primer extension with 6-arboxyfluorescein (6-FAM) 5'-labeled reporter sequence-specific primer (2 min at 95 C, 20 s at 68 C and 10 min at 72 C) and these products were digested with 5U of HpaI (New England Biolabs) for 2h at 37 C. The fragments were purified using Qiaquick PCR columns (Qiagen), analyzed on an ABI 3130xL genetic analyzer (Applied Biosystems) with peak positions identified by using a set of X-rhodamine (ROX)-labeled MapMarker1000 molecular weight standards (BioVentures). The raw capillary electrophoresis data was processed using Attagraph software (Attagene).

Row | Structure (SMILES) | outcome | AC50
1 | c1ccc2cc3ccccc3cc2c1 | inactive | –
2 | CCc1cccc(CC)c1N | inactive | –
3 | NC(=O)N(O)[C@@H]1COc2cc(OCc3ccccc3)ccc21 | inactive | –
4 | Cc1nc(-c2ccccn2)ncc1C(=O)Nn1cc(C)c2cc(F)ccc21 | inactive | –
5 | c1ccc(C(O[C@@H]2CCCN(CCc3ccc4c(c3)OCO4)C2)c2ccccc2)cc1 | inactive | –
6 | C=CN1CCCC1=O | inactive | –
7 | OC(O)(C(F)C(O)(O)C(F)(F)F)C(F)(F)F | inactive | –
8 | CCCCOC(=O)c1ccccc1 | inactive | –
9 | CCCOc1ccc(S(=O)(=O)N2CCN(CC)CC2)cc1-c1nc2c(CC)n(Cc3ccccn3)nc2c(=O)[nH]1 | inactive | –
10 | OCc1c[nH]c2ccccc12 | inactive | 1.72 µM (active) and 512 nM (active) and 1.85 µM (active)
11 | O=C(O)c1ccc2c(c1)nc(C(=O)NC1CCN(C3CC3)CC1)n2Cc1cc(-c2ccc(Cl)s2)on1 | inactive | –
12 | OCc1ccccc1 | inactive | –
13 | OC(Cn1cncn1)(Cn1cncn1)c1ccc(F)cc1F | inactive | –
14 | Nc1ccn([C@@H]2O[C@H](CO)[C@@H](O)[C@@H]2O)c(=O)n1 | inactive | –
15 | CCCCCCCCCCCCCCCCOS(=O)(=O)O | inactive | –
16 | OC[C@H]1O[C@@H]2O[C@H]3[C@H](O)[C@@H](O)[C@@H](O[C@H]4[C@H](O)[C@@H](O)[C@@H](O[C@H]5[C@H](O)[C@@H](O)[C@@H](O[C@H]6[C@H](O)[C@@H](O)[C@@H](O[C@H]7[C@H](O)[C@@H](O)[C@@H](O[C@H]1[C@H](O)[C@H]2O)O[C@@H]7CO)O[C@@H]6CO)O[C@@H]5CO)O[C@@H]4CO)O[C@@H]3CO | inactive | –
17 | NNC(=O)c1ccncc1 | inactive | –
18 | O=c1[nH]cnc2c1ncn2[C@H]1CC[C@@H](CO)O1 | inactive | –
19 | CCCc1ccccc1 | inactive | –
20 | O=C(O)CO | inactive | –

Row | Structure (SMILES) | outcome | AC50
21 | FC(F)C(F)(F)COCC1CO1 (stereo not given) | inactive | –
22 | CCCCC(CC)C(=O)OCCOCCOCCOC(=O)C(CC)CCCC (stereo not given) | inactive | –
23 | NC(=O)NN=Cc1ccc([N+](=O)[O-])o1 | inactive | –
24 | OC(CCl)CCl | inactive | –
25 | c1ccc2ncccc2c1 | inactive | –
26 | CCCCN1C(=O)[C@@H]([C@H](O)C2CCCCC2)NC(=O)C12CCN(Cc1ccc(Oc3ccc(C(=O)O)cc3)cc1)CC2 | inactive | –
27 | CCOC(N)=O | inactive | –
28 | CC1(C)C(=O)N(Cl)C(=O)N1Cl | inactive | –
29 | O=S(=O)(O)c1ccc(N=Nc2c(O)ccc3cc(S(=O)(=O)O)ccc23)cc1 | inactive | –
30 | CNC(C)=O | inactive | –
31 | OC[C@H]1O[C@@](CO)(O[C@H]2O[C@H](CO)[C@@H](O)[C@H](O)[C@H]2O)[C@@H](O)[C@@H]1O | inactive | –
32 | CCCCCCCCCC | inactive | –
33 | CCCCCCOC(=O)CC(CC(=O)OCCCCCC)(OC(=O)CCC)C(=O)OCCCCCC | inactive | –
34 | C=CCc1cc(S(=O)(=O)c2ccc(O)c(CC=C)c2)ccc1O | inactive | –
35 | O=C(O)c1cccc(C(=O)O)c1 | inactive | –
36 | COCc1nnc(-c2ccc[n+]([O-])c2)n1-c1c(Cl)c(Cl)cc2[nH]c(=O)c(=O)[nH]c12 | inactive | –
37 | OCCOCCOCCO | inactive | –
38 | Cc1ncc([C@@H](CCCCCCc2ccc3c(n2)NCCC3)CC(=O)O)cn1 | inactive | –
39 | S=P(N1CC1)(N1CC1)N1CC1 | inactive | –
